Laboratory results: PubChem BioAssay (EPA / NIEHS)
Where “and” joins values, the source holds several entries; their conditions need not be identical. Equal entries are not always repeated. Inconclusive results are not listed. A structure can be active in one record and inactive in another. Calls of active or inactive are those of the source. How the source made its calls, unless noted: active means hit-call score of the fitted dose curve at least 0.9, where 1 is the maximum; inconclusive means response in the unintended direction; inactive means score below 0.9.

Columns and labels:
[1] = ATG_ERE_CIS: Attagene CIS-FACTORIAL HepG2 Assay for Estrogen Response Element (ERE) (AID 2282940; active means hit-call score of the fitted dose curve at least 0.9, where 1 is the maximum; inactive means score below 0.9); details: HepG2 ERE cis-reporter, Attagene RNA transcript; actives raise or lower the signal
Method in brief: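 Measuring endogenous transcription factor output, the assay doses transfected HepG2 cells for 24 hours and quantifies reporter transcripts by fluorescent RT-PCR and capillary electrophoresis, with DMSO as baseline.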

[2] = molecular target: Estrogen receptor (Homo sapiens) (UniProt P03372); assay: ATG_ERa_TRANS: Attagene TRANS-FACTORIAL HepG2 Assay for human Estrogen Receptor alpha (ERa) (AID 2282970); details: HepG2 Attagene TRANS ERa GAL4 reporter, mRNA
Sequence of Estrogen receptor (Homo sapiens) (P03372 whole entry, looked up, the tested form may be a part): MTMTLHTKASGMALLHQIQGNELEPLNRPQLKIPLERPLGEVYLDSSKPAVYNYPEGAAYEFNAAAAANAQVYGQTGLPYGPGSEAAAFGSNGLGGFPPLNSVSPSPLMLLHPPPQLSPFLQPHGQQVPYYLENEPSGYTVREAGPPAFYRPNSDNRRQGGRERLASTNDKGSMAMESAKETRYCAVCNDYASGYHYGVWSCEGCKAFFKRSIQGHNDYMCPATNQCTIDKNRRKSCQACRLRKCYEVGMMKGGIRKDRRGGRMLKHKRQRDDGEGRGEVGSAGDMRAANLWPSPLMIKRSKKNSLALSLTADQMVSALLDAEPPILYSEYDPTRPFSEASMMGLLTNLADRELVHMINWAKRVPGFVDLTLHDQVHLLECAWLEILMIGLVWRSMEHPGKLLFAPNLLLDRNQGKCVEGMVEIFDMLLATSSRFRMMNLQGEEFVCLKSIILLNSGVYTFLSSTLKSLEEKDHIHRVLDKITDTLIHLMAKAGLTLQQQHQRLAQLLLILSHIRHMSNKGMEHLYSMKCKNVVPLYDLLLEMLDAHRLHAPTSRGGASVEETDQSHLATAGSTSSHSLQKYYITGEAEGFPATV
Method in brief: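 Transactivation via ERa-Gal4 chimera in HepG2; 24 hour incubation; reporter mRNA detected by fluorescence RT-PCR and capillary electrophoresis.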

[3] = molecular target: Estrogen-related receptor gamma (Homo sapiens) (UniProt P62508); assay: ATG_ERRg_TRANS: Attagene TRANS-FACTORIAL HepG2 Assay for human Estrogen-Related Receptor gamma (ERRg) (AID 2282977); details: HepG2 Attagene TRANS reporter, ERRg transactivation;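 further: hits increase reporter signal over DMSO so potencies reflect activators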
Sequence of Estrogen-related receptor gamma (Homo sapiens) (P62508 whole entry, looked up, the tested form may be a part): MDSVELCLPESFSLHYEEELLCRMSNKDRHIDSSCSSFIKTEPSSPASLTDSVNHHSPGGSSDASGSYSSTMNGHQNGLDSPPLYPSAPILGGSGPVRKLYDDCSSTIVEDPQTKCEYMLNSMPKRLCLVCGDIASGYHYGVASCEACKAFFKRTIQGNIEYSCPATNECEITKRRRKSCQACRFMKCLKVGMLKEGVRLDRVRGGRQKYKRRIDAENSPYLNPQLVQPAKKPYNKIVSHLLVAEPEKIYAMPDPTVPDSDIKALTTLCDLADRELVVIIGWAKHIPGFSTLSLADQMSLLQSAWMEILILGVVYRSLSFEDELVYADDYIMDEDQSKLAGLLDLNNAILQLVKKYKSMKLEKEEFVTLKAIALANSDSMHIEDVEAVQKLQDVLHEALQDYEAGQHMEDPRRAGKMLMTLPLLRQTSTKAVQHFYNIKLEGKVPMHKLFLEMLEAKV
Method in brief: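 Transient HepG2 transfectants, 24 h compound exposure, GAL4-UAS reporter mRNA by RT-PCR/6-FAM labelling/capillary electrophoresis; positive direction vs DMSO.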

[4] = molecular target: Bile acid receptor (Homo sapiens) (UniProt Q96RI1); assay: ATG_FXR_TRANS: Attagene TRANS-FACTORIAL HepG2 Assay for Farnesoid X Receptor (FXR) (AID 2282979); details: HepG2 Attagene TRANS FXR-GAL4 reporter transcription;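 further: hits raise reporter mRNA above DMSO so AC50 marks FXR activation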
Sequence of Bile acid receptor (Homo sapiens) (Q96RI1 whole entry, looked up, the tested form may be a part): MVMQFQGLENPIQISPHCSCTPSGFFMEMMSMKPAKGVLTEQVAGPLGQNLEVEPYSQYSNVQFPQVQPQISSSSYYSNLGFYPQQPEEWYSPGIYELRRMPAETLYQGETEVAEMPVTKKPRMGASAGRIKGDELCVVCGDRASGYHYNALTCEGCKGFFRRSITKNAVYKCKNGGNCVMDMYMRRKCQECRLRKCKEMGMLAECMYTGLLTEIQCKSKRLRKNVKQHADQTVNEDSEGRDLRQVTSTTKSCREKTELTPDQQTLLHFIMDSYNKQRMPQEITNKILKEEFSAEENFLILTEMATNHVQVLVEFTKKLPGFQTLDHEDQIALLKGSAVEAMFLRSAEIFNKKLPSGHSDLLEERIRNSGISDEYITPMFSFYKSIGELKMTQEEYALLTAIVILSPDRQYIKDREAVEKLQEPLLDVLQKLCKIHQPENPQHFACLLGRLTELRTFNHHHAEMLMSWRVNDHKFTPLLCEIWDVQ
Method in brief: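 Chimeric FXR-GAL4 activity in transiently transfected human HepG2 liver cells is scored as induction of reporter mRNA after 24 h of dosing. Detection uses RT-PCR with fluorescent labelling and capillary electrophoresis, with DMSO serving as baseline.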

[5] = BSK_3C_TissueFactor: BioMAP Diversity Plus: 3C Assay for Tissue Factor Biomarker Activity (AID 2282997; active means hit-call score of the fitted dose curve at least 0.9, where 1 is the maximum; inactive means score below 0.9); details: BioMAP 3C HUVEC, tissue factor biomarker readout; actives raise or lower the signal
Method in brief: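 Values derive from bidirectional curve fitting against DMSO of Tissue Factor ELISA signals, taken 24 h after dosing primary human umbilical vein endothelial cells.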

[6] = BSK_3C_uPAR: BioMAP Diversity Plus: 3C Assay for Urokinase-type plasminogen activator receptor (uPAR) Biomarker Activity (AID 2282998; active means hit-call score of the fitted dose curve at least 0.9, where 1 is the maximum; inactive means score below 0.9); details: BioMAP 3C HUVEC, uPAR biomarker ELISA; actives raise or lower the signal
Method in brief: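 Readout: ELISA for surface uPAR. System: human umbilical vein endothelial primary cells, 24 h after chemical exposure. Analysis: bidirectional fit, DMSO baseline.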

[7] = BSK_4H_Eotaxin3: BioMAP Diversity Plus: 4H Assay for Eotaxin 3 Biomarker Activity (AID 2283000; active means hit-call score of the fitted dose curve at least 0.9, where 1 is the maximum; inactive means score below 0.9); details: primary human endothelial cells (HUVEC); actives raise or lower the signal
Method in brief: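 Endothelial primary cells (human umbilical vein) exposed to compound for 24 h. ELISA detection of Eotaxin-3.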

[8] = read-out: Interleukin-1 alpha (IL1a), IL1A (gene 3552); assay: BSK_BE3C_IL1a: BioMAP Diversity Plus: BE3C Assay for Interleukin-1 alpha (IL1a) Biomarker Activity (AID 2283016; active means hit-call score of the fitted dose curve at least 0.9, where 1 is the maximum; inactive means score below 0.9); details: primary human bronchial epithelial cells; actives raise or lower the signal
Method in brief: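 Cultures of primary human bronchial epithelial cells receive test chemical. After 24 h, IL-1a is quantified by ELISA, while parallel wells are fixed in TCA and SRB-stained for total protein. Changes in either direction are fitted relative to DMSO.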

[9] = read-out: Monokine induced gamma interferon (MIG), CXCL9 (gene 4283); assay: BSK_3C_MIG: BioMAP Diversity Plus: 3C Assay for Monokine induced gamma interferon (MIG) Biomarker Activity (AID 2283021; active means hit-call score of the fitted dose curve at least 0.9, where 1 is the maximum; inactive means score below 0.9;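 on AC50: MIG protein level measured by immunoassay in the treated endothelial cultures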); details: primary human endothelial cells (HUVEC); actives raise or lower the signal
Method in brief: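 After 24 h of treatment, human umbilical vein endothelial cultures (3C system) had their MIG biomarker level determined by ELISA, with DMSO serving as negative control.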

[10] = molecular target: Retinoic acid receptor RXR-alpha (Homo sapiens) (UniProt P19793); assay: ATG_RXRa_TRANS: Attagene TRANS-FACTORIAL HepG2 Assay for human Retinoid X Receptor alpha (RXRa) (AID 2283012)
Sequence of Retinoic acid receptor RXR-alpha (Homo sapiens) (P19793 whole entry, looked up, the tested form may be a part): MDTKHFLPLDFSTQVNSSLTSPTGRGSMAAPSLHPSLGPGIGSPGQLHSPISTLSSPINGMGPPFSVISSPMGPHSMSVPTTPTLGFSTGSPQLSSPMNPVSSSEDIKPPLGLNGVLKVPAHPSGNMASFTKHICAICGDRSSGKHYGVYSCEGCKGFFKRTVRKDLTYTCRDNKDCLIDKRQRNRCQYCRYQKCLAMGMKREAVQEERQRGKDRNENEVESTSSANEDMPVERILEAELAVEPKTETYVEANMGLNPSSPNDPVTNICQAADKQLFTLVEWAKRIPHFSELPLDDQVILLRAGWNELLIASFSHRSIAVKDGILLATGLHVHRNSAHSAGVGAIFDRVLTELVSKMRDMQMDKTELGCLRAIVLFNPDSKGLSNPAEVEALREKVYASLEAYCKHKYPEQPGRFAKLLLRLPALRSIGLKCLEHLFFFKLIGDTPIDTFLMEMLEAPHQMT
Method in brief: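 Cells (HepG2) carried transiently transfected GAL4-responsive reporter units. Following a 24 h chemical incubation, reporter mRNA induction was read via RT-PCR fragment analysis; DMSO served as negative control and baseline.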

[11] = molecular target: human Vitamin D Receptor (VDR), VDR (gene 7421) (UniProt P11473); assay: ATG_VDR_TRANS: Attagene TRANS-FACTORIAL HepG2 Assay for human Vitamin D Receptor (VDR) (AID 2283022)
Sequence of human Vitamin D Receptor (VDR), VDR (gene 7421) (P11473 whole entry, looked up, the tested form may be a part): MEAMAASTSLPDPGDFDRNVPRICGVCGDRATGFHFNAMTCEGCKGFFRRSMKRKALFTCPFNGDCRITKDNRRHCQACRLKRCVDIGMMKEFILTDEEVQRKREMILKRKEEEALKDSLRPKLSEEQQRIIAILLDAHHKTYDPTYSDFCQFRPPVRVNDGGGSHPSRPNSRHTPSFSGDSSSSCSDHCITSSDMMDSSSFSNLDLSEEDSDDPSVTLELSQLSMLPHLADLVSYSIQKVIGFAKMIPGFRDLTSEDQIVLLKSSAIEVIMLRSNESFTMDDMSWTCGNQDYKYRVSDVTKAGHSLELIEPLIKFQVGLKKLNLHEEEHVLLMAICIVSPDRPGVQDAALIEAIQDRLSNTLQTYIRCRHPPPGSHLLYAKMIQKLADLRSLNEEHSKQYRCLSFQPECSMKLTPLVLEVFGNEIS
Method in brief: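 Fluorescence of labelled reporter cDNA fragments, resolved by capillary electrophoresis, gives mRNA induction after 24 h treatment of HepG2 cells carrying transfected Gal4-fusion reporter units. Activity is fitted in the positive direction with DMSO as baseline.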

[12] = molecular target: Estrogen receptor beta (Homo sapiens) (UniProt Q92731); assay: OT_ER_ERbERb_0480: Odyssey Thera (OT) 8-hour HEK293T Protein-Complementation Assay for Estrogen Receptor-beta/-beta Homodimer (AID 2283357);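 further: active means signal gain over DMSO baseline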
Sequence of Estrogen receptor beta (Homo sapiens) (Q92731 whole entry, looked up, the tested form may be a part): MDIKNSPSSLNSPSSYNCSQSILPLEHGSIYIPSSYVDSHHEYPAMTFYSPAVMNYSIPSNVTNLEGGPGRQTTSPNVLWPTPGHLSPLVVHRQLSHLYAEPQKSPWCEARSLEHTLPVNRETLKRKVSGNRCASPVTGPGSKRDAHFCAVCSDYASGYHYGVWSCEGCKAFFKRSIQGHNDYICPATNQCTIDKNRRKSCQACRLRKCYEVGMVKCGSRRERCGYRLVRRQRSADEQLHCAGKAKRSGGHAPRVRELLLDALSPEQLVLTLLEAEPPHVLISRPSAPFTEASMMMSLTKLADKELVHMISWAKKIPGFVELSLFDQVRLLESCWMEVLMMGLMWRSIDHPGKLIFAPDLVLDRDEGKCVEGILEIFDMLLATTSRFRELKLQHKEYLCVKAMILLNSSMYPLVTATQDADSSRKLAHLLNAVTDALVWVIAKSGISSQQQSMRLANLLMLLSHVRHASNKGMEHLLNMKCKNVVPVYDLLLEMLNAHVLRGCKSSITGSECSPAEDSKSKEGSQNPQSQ
Method in brief: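 Readout: increase in mean fluorescence intensity (nucleus for agonists; nucleus plus cytoplasm for antagonists) relative to DMSO, from a reporter-fragment complementation of human ER-beta LBD homodimer in HEK293T cells dosed 8 hours.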

[13] = molecular target: Estrogen receptor beta (Homo sapiens) (UniProt Q92731); assay: OT_ER_ERbERb_1440: Odyssey Thera (OT) 24-hour HEK293T Protein-Complementation Assay for Estrogen Receptor-beta/-beta Homodimer (AID 2283380);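 further: fluorescence gain from ER beta LBD homodimer complementation read by laser scanning cytometry; scored as signal increase over DMSO baseline for both agonists and antagonists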
Method in brief: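 HEK293T cells stably expressing human ER-beta LBD (aa 310-547) PCA homodimer pair, dosed 24 h; formaldehyde-fixed, Draq5-stained. Readout: increase in nuclear (agonist) or nuclear plus cytoplasmic (antagonist) fluorescence intensity versus DMSO, gain-of-signal fitting.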

[14] = molecular target: Peroxisome proliferator-activated receptor gamma (Homo sapiens) (UniProt P37231); assay: OT_PPARg_PPARgSRC1_0480: Odyssey Thera (OT) 8-hour Protein-Complementation Assay for Peroxisome Proliferator-activated Receptor Gamma / SRC-1 Co-activator (AID 2283387);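 further: nuclear to cytoplasmic split Venus YFP fluorescence ratio reporting PPARg SRC-1 interaction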
Sequence of Peroxisome proliferator-activated receptor gamma (Homo sapiens) (P37231 whole entry, looked up, the tested form may be a part): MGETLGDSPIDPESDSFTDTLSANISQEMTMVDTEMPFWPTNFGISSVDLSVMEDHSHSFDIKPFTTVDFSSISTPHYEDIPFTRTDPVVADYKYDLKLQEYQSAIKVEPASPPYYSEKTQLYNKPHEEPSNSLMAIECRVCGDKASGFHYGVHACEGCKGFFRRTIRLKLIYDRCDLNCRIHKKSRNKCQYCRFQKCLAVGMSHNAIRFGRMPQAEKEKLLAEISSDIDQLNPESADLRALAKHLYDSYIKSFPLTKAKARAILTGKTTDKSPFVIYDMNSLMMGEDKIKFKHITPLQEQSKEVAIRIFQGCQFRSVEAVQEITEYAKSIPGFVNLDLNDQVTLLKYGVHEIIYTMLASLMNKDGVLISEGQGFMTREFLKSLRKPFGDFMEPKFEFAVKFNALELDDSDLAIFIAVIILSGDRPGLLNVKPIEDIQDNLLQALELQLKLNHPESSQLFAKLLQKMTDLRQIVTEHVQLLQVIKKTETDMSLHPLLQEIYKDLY
Method in brief: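 Read-out: 488 nm N/C fluorescence ratio from complemented Venus YFP fragments, ≥350 cells per image, gain-of-signal fitted against DMSO baseline. Fusions of PPARg/SRC-1 with IFP1/IFP2 expressed transiently in HEK293T; compounds applied 8 h.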

[15] = molecular target: Peroxisome proliferator-activated receptor gamma (Homo sapiens) (UniProt P37231); assay: OT_PPARg_PPARgSRC1_1440: Odyssey Thera (OT) 24-hour Protein-Complementation Assay for Peroxisome Proliferator-activated Receptor Gamma/ SRC-1 Co-activator (AID 2283388);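 further: nuclear to cytoplasmic ratio of reconstituted Venus YFP fluorescence in fixed imaged cells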
Method in brief: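 Transient HEK293T, YFP fragments 1-158/159-239 (mutant IFP1/IFP2) fused to PPARg/SRC-1; 24 h dosing; fix 4% formaldehyde, Draq5; Opera imaging 488/635 nm; N/C ratio, gain vs DMSO.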

[16] = ACEA_AR_agonist_AUC_viability: ACEA Biosciences xCELLigence Real-Time Cell Analysis on Androgen Receptor Agonism for Viability (AID 2283775)
Method in brief: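 Read-out is area under the impedance curve at 80 h post-dose in 22Rv1 cells, with DMSO as baseline and signal loss taken as reduced viability. Compounds ran in duplicate from 100 uM final.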

[17] = ACEA_AR_antagonist_AUC_viability: ACEA Biosciences xCELLigence Real-Time Cell Analysis on Androgen Receptor Antagonism for Viability (AID 2283776);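 further: 22Rv1 human prostate cancer cells growing on impedance electrode plates; area under impedance growth curve at 80 h after dosing as viability; hits lower the growth signal relative to DMSO meaning cytotoxicity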
Method in brief: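 Real-time electrical impedance tracks 22Rv1 proliferation after continuous compound exposure (top 100 uM final, 1:4 steps, 8 concentrations). The 80 h area-under-curve serves as the cytotoxicity readout relative to DMSO.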

[18] = CCTE_Harrill_HTTr_CellCount_MCF7: CCTE's Cell Proliferation Assessment for the High-Throughput Transcriptomics (HTTr) Platform, Harrill Lab (AID 2284012);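 further: count of Hoechst-stained nuclei per well by high-content imaging in MCF-7 cells; cells exposed to compound for six hours; intended direction is loss of nuclei count meaning fewer cells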
Method in brief: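 Nuclei counting (Hoechst, high content imaging) in MCF-7 after a 6 h treatment at eight concentrations. Activity fitted bidirectionally, DMSO as negative control.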

[19] = molecular target: Retinoic acid receptor RXR-alpha (Homo sapiens) (UniProt P19793); assay: OT_NURR1_NURR1RXRa_0480: Odyssey Thera (OT) 8-hour HEK293T Protein Complementation Assay for Nurr1/retinoid X receptor (RXR) (AID 2283385)
Method in brief: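 Compounds are applied to HEK293T cells carrying Nurr1 and RXRα linked to reporter fragments. After 8 h, fluorescence intensity reports heterodimer formation, with DMSO as baseline.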

[20] = molecular target: Steroid hormone receptor ERR1 (Homo sapiens) (UniProt P11474); assay: ATG_ERRa_TRANS: Attagene TRANS-FACTORIAL HepG2 Assay for human Estrogen-Related Receptor alpha (ERRa) (AID 2282971); details: HepG2 Attagene TRANS reporter, ERRa transactivation
Sequence of Steroid hormone receptor ERR1 (Homo sapiens) (P11474 whole entry, looked up, the tested form may be a part): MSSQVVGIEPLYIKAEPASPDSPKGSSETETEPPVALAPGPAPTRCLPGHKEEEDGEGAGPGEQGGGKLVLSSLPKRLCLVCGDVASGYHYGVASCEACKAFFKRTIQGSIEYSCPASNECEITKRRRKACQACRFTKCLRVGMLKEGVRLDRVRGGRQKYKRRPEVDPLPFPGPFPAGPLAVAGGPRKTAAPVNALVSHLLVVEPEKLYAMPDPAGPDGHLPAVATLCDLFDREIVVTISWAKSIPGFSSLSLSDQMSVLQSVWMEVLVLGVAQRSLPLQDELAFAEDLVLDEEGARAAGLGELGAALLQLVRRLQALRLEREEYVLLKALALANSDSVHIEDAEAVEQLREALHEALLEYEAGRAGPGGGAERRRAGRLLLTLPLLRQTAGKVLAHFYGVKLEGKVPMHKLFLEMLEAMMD
Method in brief: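 HepG2 cells were transiently transfected with multiple GAL4-UAS reporter units, then dosed with compound for 24 h. Total RNA was reverse-transcribed, reporter cDNA PCR-amplified and fluorescently labelled, and fragments resolved by capillary electrophoresis; induction was compared with DMSO.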

Measured: AC50

O=c1c2ccccc2c(=O)c2c1cc(Cl)c1[nH]c3c([nH]c12)c(Cl)cc1c(=O)c2ccccc2c(=O)c13
inactive: [1] | [2] | [3] | [4] | [6] | [8] | [9]
active: [5] 15.8 µM | [7] 24.8 µM

CCN(CC)C(=S)S
inactive: [1] | [2] | [10]

O=C(NC(=O)c1c(F)cccc1F)Nc1ccc(Oc2ccc(C(F)(F)F)cc2Cl)cc1F
inactive: [4] | [11] | [12] | [13] | [14] | [15] | [16] | [17]

CC(C)C#N
inactive: [14] | [15] | [16] | [17]

CN1C(=O)CCS(=O)(=O)C1c1ccc(Cl)cc1 (stereo not given)
inactive: [18]

CCOP(O)OCC
inactive: [10] | [12] | [13] | [14] | [15] | [16]

O=C(CCN1CC1)OCC(CO)(COC(=O)CCN1CC1)COC(=O)CCN1CC1
inactive: [4]

Cc1ccc(C)c2ccccc12
inactive: [12] | [13] | [19] | [14] | [15] | [16]

CC(C)C(=O)Cl
inactive: [3] | [4]

Nc1cc(Cl)cc(Cl)c1
inactive: [11] | [12] | [13] | [19] | [14] | [15] | [16]

CCCOC(=O)c1ccccc1C(=O)OCCC
inactive: [4] | [5] | [6] | [7] | [8] | [9]
active: [1] 49.8 µM | [2] 33.7 µM

O=P1(NCCCl)OCCCN1CCCl (stereo not given)
inactive: [20] | [5] | [6] | [7] | [8] | [9]

O=C(O)COc1ccccc1
inactive: [1] | [2]

O=c1[nH]c(Cl)c(Cl)cc1Cl
inactive: [20] | [3] | [4] | [5] | [6] | [7] | [8] | [9] | [11] | [18]

COC(C)(C)CCC[C@H](C)C/C=C/C(C)=C/C(=O)OC(C)C
inactive: [3] | [10]
active: [5] 20 µM | [6] 33.5 µM | [7] 29.4 µM | [8] 7.52 µM | [9] 39.2 µM

C[N+](=O)[O-]
inactive: [1] | [20] | [3] | [10]

COc1ncc(F)c2nc(S(=O)(=O)Nc3c(F)cccc3F)nn12
inactive: [1] | [2] | [10] | [18]

CC1(C)C(=O)NC(=O)NC1=O
inactive: [1] | [20] | [10]

Cc1ccccc1CCl
inactive: [3]

CCC(=O)c1ccc(Cl)cc1
inactive: [12] | [13] | [19] | [14] | [15] | [16]

Cc1ccc(OP(=O)(Oc2ccc(C)cc2)Oc2ccc(C)cc2)cc1 (tested in a mixture with another compound)
inactive: [5] | [6] | [7] | [10] | [8] | [9] | [14] | [15] | [18]
active: [19] 15.5 µM

O=C(O)CCCc1ccc(N(CCCl)CCCl)cc1
active: [5] 20 µM and 12.3 µM | [6] 20 µM and 16.3 µM | [7] 26.3 µM and 20 µM | [8] 20 µM | [9] 32.8 µM
inactive: [1] | [2] | [9] | [18]

O=C=Nc1ccccc1
inactive: [20] | [3] | [10] | [13] | [14] | [15] | [16] | [17] | [18]

CC1(C)CC(=O)CC(C)(C)N1[O]
inactive: [3] | [4]

ClCC(Cl)Cl
inactive: [1]

CC1CCCC1.[C-]#[O+].[C-]#[O+].[C-]#[O+].[Mn]
inactive: [10] | [19] | [14] | [15] | [16]

CN(C)N
inactive: [10] | [12] | [13] | [19] | [14] | [15] | [16] | [17] | [18]

CCOC(=O)C1OC1(C)c1ccccc1 (stereo not given)
active: [13] 37.3 µM
inactive: [10] | [12] | [19] | [14] | [15] | [16]
